Experimental findings from PubChem BioAssay (Tox21) are described below.

Each structure is given as a SMILES string. Results filed as inconclusive are left out. A call without a number means that no potency is given here. Activity calls are given as the source filed them. Unless noted, calls follow the shape of the full dose curve.
Also: nearly all actives have a fitted effect of over 50% in size.

Test system in one assay: not listed separately
Description: qHTS assay to identify small molecule agonists of the endoplasmic reticulum stress response signaling pathway - cell viability counter screen (AID 1159517).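 Also: HeLa cells carrying an ER stress response element beta-lactamase reporter.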 Conditions: ESRE-bla HeLa viability, CellTiter-Glo luminescence, 5 h; series mostly up to 61 µM. In short, it runs like this: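 Cells, HeLa ESRE-bla; density, 1,500/well; dosing, 5 hr at 37 C, 5% CO2; readout, CellTiter-Glo luminescence after 30 min RT.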
(In general: In qHTS, concentration-response curves come from the screen itself.)
As to `CC(=O)Oc1ccc2c(c1)CC[C@@H]1[C@@H]2CC[C@]2(C)[C@@H](O)CC[C@@H]12`, the molecule was called inactive.
As to `CC(N)CN` (configuration not stated), the call was inactive.
Consider `COc1cc2ncnc(Nc3ccc(F)c(Cl)c3)c2cc1OCCCN1CCOCC1`, for which the molecule was classed as inactive.
Still for that read-out and setting: under `Cc1cc(OI)c(C(C)C)cc1-c1cc(C(C)C)c(OI)cc1C` stands “inactive”.
Consider `CCc1nn(CCCN2CCN(c3cccc(Cl)c3)CC2)c(=O)n1CCOc1ccccc1`, for which the result was inactive.
On to `CCN(Cc1cccc(S(=O)(=O)O)c1)c1ccc(C(=C2C=CC(=[N+](CC)Cc3cccc(S(=O)(=O)[O-])c3)C=C2)c2ccccc2)cc1`, for which the molecule was classed as inactive.
Take `O=C(CCCN1CCN(c2ccc(F)cc2)CC1)NC1c2ccccc2CSc2ccccc21` (configuration not stated): the call was inactive.
On to `C=CCNc1nc(NCC=C)nc(N2CCN(C(c3ccc(F)cc3)c3ccc(F)cc3)CC2)n1`, for which the molecule was classed as inactive.
As for `CC(C)CCCC(=O)O`, the result was inactive.
Take `COCCOC`: the molecule was classed as inactive.
Consider `CC1C2CC(CC2C2CCCC(O)C2)C1(C)C` (configuration not stated), for which the molecule was classed as inactive.
As for `O=C(CS)OCCOC(=O)CS`, the outcome was inactive.
Same read-out and setting: under `CCCc1c(OCCCOc2ccc(OCC(=O)O)cc2)ccc(C(C)=O)c1O` stands “inactive”; under `CCCCCCCCCCCC[N+](C)(C)CC(=O)[O-]`, “inactive”; under `Cc1occc1C(=O)Nc1ccc(C(=O)N2CCC(F)(F)/C(=C\C(=O)N3CCC(N4CCCCC4)CC3)c3ccccc32)cc1`, “inactive”.
Take `O=C1OCCN1/N=C/c1ccc([N+](=O)[O-])o1`: the molecule was called inactive.
On to `COC(OC)(C(=O)c1ccccc1)c1ccccc1`, for which the call was inactive.
Take `CO/N=C1\CN(c2nc3c(cc2F)c(=O)c(C(=O)O)cn3C2CC2)CC1CN` (configuration not stated): the call was inactive.
On the same count and under the same terms, under `CC(C)C(OC(=O)c1ccccc1)C(C)(C)COC(=O)c1ccccc1` (configuration not stated) stands “inactive”.
Still for that read-out and setting: under `O=C(Nc1ccc([N+](=O)[O-])cc1)Nc1ccc([N+](=O)[O-])cc1` stands “inactive”; under `CC(C)(CCl)c1ccccc1`, “inactive”.
In the case of `Cc1nccn1-c1ccc(Sc2cccc(C3(C(N)=O)CCOCC3)c2)cc1`, the molecule was called inactive.
Turning to `CC[C@@H]([C@H](C)O)n1ncn(-c2ccc(N3CCN(c4ccc(OC[C@@H]5CO[C@@](Cn6cncn6)(c6ccc(F)cc6F)C5)cc4)CC3)cc2)c1=O`, the outcome was inactive.
Same read-out and setting: next, `CO[C@@]12[C@H](COC(N)=O)C3=C(C(=O)C(C)=C(N)C3=O)N1C[C@@H]1N[C@@H]12`: “inactive”; `Cc1ccc(S)cc1`: “inactive”; `CCCOCCOCCO`: “inactive”.
Turning to `CC(C)c1nnc2ccc(-c3ocnc3-c3cc(F)ccc3F)cn12`, the call was inactive.
Regarding `CC(C)(C)CC(C)(C)c1ccc(OCCO)cc1`, the outcome was inactive.
As to `O=C(CCCCCCC(=O)Nc1ccccc1)NO`, the molecule was called inactive.
`O=C(c1ccc(O)cc1)c1ccc(Cl)cc1`: the result was inactive.
On the same count and under the same terms, under `CO[C@H]1C=CO[C@@]2(C)Oc3c(C)c(O)c4c(O)c(c5c(c4c3C2=O)=NC2(CCN(CC(C)C)CC2)N=5)NC(=O)/C(C)=C\C=C/[C@H](C)[C@H](O)[C@@H](C)[C@@H](O)[C@@H](C)[C@H](OC(C)=O)[C@@H]1C` stands “inactive”; under `CC(C)(O)c1ccccc1CC[C@@H](SCC1(CC(=O)O)CC1)c1cccc(/C=C/c2ccc3ccc(Cl)cc3n2)c1`, “inactive”; under `NC(=O)Cn1c(=O)cc(CCN2CCN(c3nccc4sccc34)CC2)c2ccc(F)cc21`, “inactive”.
Turning to `O=Cc1c(Cl)cccc1Cl`, the result was inactive.
As to `CC#N`, the result was inactive.
Regarding `CCCCCCCCCCOS(=O)(=O)O`, the call was inactive.
`NC(=O)N(O)[C@@H]1COc2cc(OCc3ccccc3)ccc21`: the result was inactive.
With `OCC1CC=CCC1` (configuration not stated), the result was inactive.
With `C[Si](NC1CCCCC1)(NC1CCCCC1)NC1CCCCC1`, the call was inactive.
With `CCCCCCOC(=O)C(C)C`, the result was inactive.

Test system in the next assay: not listed separately
Description: qHTS assay to identify small molecule antagonists of the retinoid-related orphan receptor gamma (ROR-gamma) signaling pathway - cell viability counter screen (AID 1159520; active = well fitted curve in the direction sought with a large enough effect in the repeat runs; an effect the other way counts as inactive or inconclusive). Conditions: Tet-on RORgamma CHO cells viability, ATP luminescence, 16 h; series mostly up to 92.4 µM. In short, it runs like this:
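Cytotoxicity was read from cellular ATP (CellTiter-Glo luminescence) after 16 hr at 37 C with 1 uM doxycycline induction. The inducer was added 2 hr after compound transfer to Tet-on ROR gamma CHO cells.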
On to `CC(=O)Oc1ccc2c(c1)CC[C@@H]1[C@@H]2CC[C@]2(C)[C@@H](O)CC[C@@H]12`, for which the Potency entry is “inactive”.
Same read-out and setting: under `Cc1cc(OI)c(C(C)C)cc1-c1cc(C(C)C)c(OI)cc1C` stands “inactive”; under `CCN(Cc1cccc(S(=O)(=O)O)c1)c1ccc(C(=C2C=CC(=[N+](CC)Cc3cccc(S(=O)(=O)[O-])c3)C=C2)c2ccccc2)cc1`, “inactive”; under `C=CCNc1nc(NCC=C)nc(N2CCN(C(c3ccc(F)cc3)c3ccc(F)cc3)CC2)n1`, “inactive”.
With `CCCc1c(OCCCOc2ccc(OCC(=O)O)cc2)ccc(C(C)=O)c1O`, the Potency entry is “inactive”.
As for `Cc1occc1C(=O)Nc1ccc(C(=O)N2CCC(F)(F)/C(=C\C(=O)N3CCC(N4CCCCC4)CC3)c3ccccc32)cc1`, the Potency entry is “inactive”.
For the molecule `CO/N=C1\CN(c2nc3c(cc2F)c(=O)c(C(=O)O)cn3C2CC2)CC1CN` (configuration not stated), the Potency entry was “inactive”.
On the same count and under the same terms, under `CCCOCCOCCO` stands “inactive”.
On the same count and under the same terms, next, `CC(C)c1nnc2ccc(-c3ocnc3-c3cc(F)ccc3F)cn12`: “inactive”; `NC(=O)Cn1c(=O)cc(CCN2CCN(c3nccc4sccc34)CC2)c2ccc(F)cc21`: “inactive”; `CCCCCCCCCCOS(=O)(=O)O`: “inactive”.
Consider `C[Si](NC1CCCCC1)(NC1CCCCC1)NC1CCCCC1`, for which the Potency result is “inactive”.

The next assay deals with Nuclear receptor ROR-gamma (Homo sapiens) (UniProt P51449). Description: qHTS assay to identify small molecule antagonists of the retinoid-related orphan receptor gamma (ROR-gamma) signaling pathway (AID 1159521; active = well fitted curve in the direction sought with a large enough effect in the repeat runs; an effect the other way counts as inactive or inconclusive; also: potency is read from the fitted curve at half-maximal effect). The settings on record: Tet-on RORgamma CHO cells, RORE-luciferase, 16 h; series mostly up to 92.4 µM. The essentials:
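Tet-on ROR-gamma CHO cells with ROR response element-luciferase reporter; compounds added 2 hr before 1 uM doxycycline induction, then 16 hr at 37 C. Antagonism scored as decreased ONE-Glo luminescence.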
As for `COc1cc2ncnc(Nc3ccc(F)c(Cl)c3)c2cc1OCCCN1CCOCC1`, the Potency is 11.9 µM (active).
The same measure, in the same setting: next, `CCc1nn(CCCN2CCN(c3cccc(Cl)c3)CC2)c(=O)n1CCOc1ccccc1`: 18.8 µM (active).
On the same count and under the same terms, under `O=C(CCCN1CCN(c2ccc(F)cc2)CC1)NC1c2ccccc2CSc2ccccc21` (configuration not stated) stands 13.3 µM (active); under `CC(C)CCCC(=O)O`, “inactive”.
As for `COCCOC`, the Potency is 41.3 µM (active).
For `CC1C2CC(CC2C2CCCC(O)C2)C1(C)C` (configuration not stated), the Potency entry is “inactive”.
Regarding `O=C(CS)OCCOC(=O)CS`, the Potency entry was “inactive”.
With `CCCCCCCCCCCC[N+](C)(C)CC(=O)[O-]`, the Potency result was “inactive”.
As for `O=C(Nc1ccc([N+](=O)[O-])cc1)Nc1ccc([N+](=O)[O-])cc1`, the Potency was 2.37 µM (active).
Turning to `CC(C)(CCl)c1ccccc1`, the Potency entry was “inactive”.
Turning to `Cc1nccn1-c1ccc(Sc2cccc(C3(C(N)=O)CCOCC3)c2)cc1`, the Potency was 5.45 µM (active).
The same measure, in the same setting: under `CC[C@@H]([C@H](C)O)n1ncn(-c2ccc(N3CCN(c4ccc(OC[C@@H]5CO[C@@](Cn6cncn6)(c6ccc(F)cc6F)C5)cc4)CC3)cc2)c1=O` stands 0.944 µM (active); under `CO[C@@]12[C@H](COC(N)=O)C3=C(C(=O)C(C)=C(N)C3=O)N1C[C@@H]1N[C@@H]12`, “inactive”.
Regarding `Cc1ccc(S)cc1`, the Potency entry is “inactive”.
With `CC(C)(C)CC(C)(C)c1ccc(OCCO)cc1`, the Potency was 19.2 µM (active).
Same read-out and setting: under `O=C(c1ccc(O)cc1)c1ccc(Cl)cc1` stands “inactive”; under `CO[C@H]1C=CO[C@@]2(C)Oc3c(C)c(O)c4c(O)c(c5c(c4c3C2=O)=NC2(CCN(CC(C)C)CC2)N=5)NC(=O)/C(C)=C\C=C/[C@H](C)[C@H](O)[C@@H](C)[C@@H](O)[C@@H](C)[C@H](OC(C)=O)[C@@H]1C`, 53.3 µM (active); under `NC(=O)N(O)[C@@H]1COc2cc(OCc3ccccc3)ccc21`, “inactive”.
With `OCC1CC=CCC1` (configuration not stated), the Potency result is “inactive”.
As for `CCCCCCOC(=O)C(C)C`, the Potency result was “inactive”.
